# An excerpt weighted towards active compounds, which were near 5% of everything screened.
# USP10 block = human USP10 deubiquitinase inhibition; Q14694; purified USP10, Ub-rhodamine fluorescence, 60 min; inhibition, % at 20 µM; actives 1.1% (n = 47,000)
# USP7 block = blocks human USP7 ubiquitin-rhodamine cleavage; Q93009; purified USP7, Ub-rhodamine cleavage fluorescence; inhibition, % at 20 µM; actives 0.3% (n = 47,000); AID 1645854
# UCHL1 inh = blocks human UCHL1 ubiquitin-rhodamine cleavage; P09936; purified UCHL1, Ub-rhodamine cleavage fluorescence; inhibition, % at 20 µM; actives 0.2% (n = 47,000)
# USP8 inh = inhibitors of human USP8 deubiquitinase. purified USP8, Ub-rhodamine cleavage fluorescence, 30 min. inhibition, % at 20 µM. actives 4.2% (n = 47,000)
# Numbers stand for hits; 0 = inactive. Rule as the data show it: active = inhibition above about 30%; inactive = the rest.
SMILES,USP10 block,USP7 block,UCHL1 inh,USP8 inh
CCCc1cc(=O)n2[nH]c(COc3ccccc3)c(-c3ccccc3)c2n1,55,0,0,0
COc1cc2c(cc1OC)-c1cc(Nc3ccc(Br)cc3)nc(=O)n1CC2,43,0,0,0
N#Cc1ccc(CN2CCC3(CC2)CC3c2nnc(-c3cccc(F)c3)o2)c(F)c1 (centres undefined),0,0,0,0
N=C(NC(=O)c1ccccc1)N1CCC(C(N)=O)(N2CCCCC2)CC1,0,0,0,0
CCS(=O)(=O)N1Cc2ccccc2CC1C(=O)Nc1nc2ccccc2s1 (centres undefined),0,0,0,32
COc1cc(-c2ccccc2)c(O)c(O)c1-c1ccccc1,67.4,61.2,36.4,72.5
CC(C)=CCC/C(C)=C/Cc1c(O)cc2c(c1O)C(=O)OC2,64,88,83,57
CCOc1ccccc1C(=O)Nc1ccc2c(c1)Sc1ncccc1C(=O)N2C,0,0,0,0
O=C(COC(=O)c1sc2ccccc2c1Cl)Nc1ccc(F)cc1,0,0,0,0
COc1cc(Cl)ccc1Nc1ncc(C(=O)Nc2ccc3c(c2)OCO3)c2ccccc12,0,0,0,39
O=S(=O)(c1ccc(O)cc1)N1C[C@@H]2c3nccn3-c3ccccc3[C@@H]2C1,0,0,0,0
CC1CS(=O)(=O)N(c2ccc(S(=O)(=O)Nc3cccc(Cl)c3)cc2)C1=O (centres undefined),0,0,0,0
COc1cc(OC)c(NC(C)C(=O)Nc2ccc3c(c2)OCO3)cc1Cl (centres undefined),0,0,0,37
CCC(CC)C(=O)N1CCC2(CC1)NC(=O)N(CCOc1ccccc1)C2=O,0,0,0,0
COc1ccc(CNC(=O)CN2C(=O)c3ccccc3C2c2cn(C)c3ccccc23)cc1 (centres undefined),0,0,0,0
NS(=O)(=O)c1ccc(CCNC(=O)CSc2nc3ccccc3c(=O)n2Cc2ccc3c(c2)OCO3)cc1,0,0,0,53
COc1ccc(CCNCc2cc3c(C(C)(C)C)nn(-c4ccccc4)c3[nH]c2=O)cc1OC,0,0,0,45.8
COc1ccc(Cl)cc1NC(=O)C1[C@@H]2C(=O)N(Cc3ccc4c(c3)OCO4)C(=O)[C@@H]2[C@H]2c3ccccc3C=CN12 (some centres undefined),0,0,0,72
COc1ccc(NS(=O)(=O)c2ccc(Cl)c(NC(=O)CC(=O)c3ccc([N+](=O)[O-])cc3)c2)cc1,0,0,0,37.1
Cc1ccc(-n2nc(C(=O)NC3CCCCC3)c3ncn(C)c(=O)c32)cc1,0,0,0,0
CCOc1ccc(NC(=O)CSCc2nc(-c3ccc(OC)c(OC)c3)no2)cc1,0,0,0,34
CCc1ccc(S(=O)(=O)Nc2ccc(-c3nnc(-c4ccccc4)o3)cc2)cc1,47.0,0,0,32.2
CCc1cc(=O)n(CC(=O)Nc2ccc3c(c2)OCCO3)c2c1c(C)nn2-c1ccc(C)cc1,0,0,0,44
Cc1ccccc1NC(=O)Cn1ccc2ccn(Cc3ccccc3)c2c1=O,0,0,0,49
COc1ccc(OC)c(NC(=O)c2cc3c(OC)cccc3[nH]2)c1,0,0,0,0
SMILES,USP10 block,USP7 block,UCHL1 inh,USP8 inh
Cc1nnc(NC(=O)C2CCN(S(=O)(=O)c3ccc4c(c3)CCC4)CC2)o1,0,0,0,0
O=C(c1ccc(O)cc1)N1C[C@@H]2C[C@]2(c2ccccc2)C(=O)c2ncccc21,0,0,0,0
O=C(NCCC1=CCCCC1)c1ccc(-c2cncnc2)nc1,0,0,0,0
Cc1ccc(C(C(=O)NC2CCCCC2)N(C(=O)CCCC(=O)Nc2ccccn2)c2ccc3c(c2)OCCO3)cc1 (centres undefined),0,0,0,0
O=C(O)c1ccc(OC(=O)C(c2ccccc2)c2ccccc2)cc1,0,0,0,0
COc1cccc(CC(=O)Nc2cc(F)c3nc(N4CCOCC4)ccc3c2)c1,0,0,0,71.6
COCC(C)n1c(C)cc(C(=O)COC(=O)c2ccccc2Sc2ccc(C(F)(F)F)cc2[N+](=O)[O-])c1C (centres undefined),0,0,0,0
O=C(CCc1ccccc1)Nc1cc(F)c2nc(N3CCCCC3)ccc2c1,0,0,0,70.4
Cc1cccc(-c2nc(NC(=O)COc3ccc(F)cc3)no2)c1,0,0,0,83
O=c1[nH]c2ccc(S(=O)(=O)Nc3ccc(O)c4ccccc34)cc2[nH]1,49,0,37,95
CCOc1ccccc1CNC(=O)c1cnc2scc(C)n2c1=O,0,0,0,0
COC(=O)C1Cc2ccccc2CN1Cc1c(O)ccc2ccccc12 (centres undefined),0,0,0,0
O=C(Nc1cccnc1)C1c2ccccc2C(=O)N(Cc2ccccc2)C12CCCC2 (centres undefined),0,0,0,0
O=C1NC(=N/N=C/c2ccccc2)SC1Cc1cc(C(F)(F)F)ccc1Cl (centres undefined),47,0,0,0
COC(=O)C(NC(=O)CCc1nnc2ccc(N3CCN(c4cccc(OC)c4)CC3)nn12)C(C)C (centres undefined),0,0,0,34
Cc1c(C)n(-c2ccccc2)c2ncn(CC(=O)NC(C)c3ccccc3)c(=O)c12 (centres undefined),0,0,0,0
N#Cc1c(-c2ccc(Cl)cc2)cc(-c2cccc(Br)c2)[nH]c1=O,0,0,0,52
O=C(Oc1coc(CSc2ncccn2)cc1=O)c1ccccc1F,0,0,0,0
C=C/C(C)=C/[C@@]1(C)SC(=O)C(C)=C1O,0,0,0,41
O=C(NCc1ccc2c(c1)OCO2)c1c(O)c2cnn(Cc3ccccc3)c2[nH]c1=O,0,0,0,57.4
Cc1ccc(C(=O)NC(C)c2nc3ccccc3n2CC(=O)N2CCc3ccccc32)cc1 (centres undefined),0,0,0,63
COc1ccccc1NC(=O)c1nc(-c2cn(-c3cccc(F)c3)nn2)no1,42,0,0,96
Nc1ccc(NC(=O)c2cc3c(s2)CCC3)cc1[N+](=O)[O-],0,0,0,57
Cc1ccc(-n2nc(C(=O)Nc3ccc(C)cn3)c3ncn(C)c(=O)c32)cc1,31,0,0,72
COc1ccc(O)c(C(=O)c2cc(C#N)c(=O)n(-c3cccc(C(F)(F)F)c3)c2)c1,0,0,0,65
SMILES,USP10 block,USP7 block,UCHL1 inh,USP8 inh
O=C1C=C(O)c2c(O)cccc2C1=O,0,0,0,79
CN1CC(=O)N(c2ccccc2)CC12CCN(C(=O)c1cnccn1)C2 (centres undefined),0,0,0,0
Cc1ccc(NC(=O)c2cnc(N3CCOCC3)nc2)cc1F,0,0,0,0
O=c1[nH]c(C2CCN(S(=O)(=O)c3ccc(S(=O)(=O)NC4CCCCC4)cc3)CC2)nc2c1nnn2Cc1c(F)cccc1Cl,44.8,0,0,0
COc1ccc(NC(=O)C(C)n2nc(-c3ccccc3)c3cc(Cl)ccc32)cc1 (centres undefined),0,0,0,0
COc1ccc(CCNC(=O)Cc2cc(-c3ccc(F)cc3F)on2)cc1OC,0,0,0,0
CC(NC(=O)c1ccccc1)c1nc2ccccc2n1CC(=O)Nc1ccc(OC(F)(F)F)cc1 (centres undefined),0,0,0,33
O=C(Nc1nccn1Cc1ccccc1)c1cc(-c2cccc(Cl)c2)on1,0,0,0,80
Cc1cccc(N2C(=O)/C(=C\c3ccc4c(c3)OCCO4)c3ccccc3C2=O)c1,0,0,0,88.4

# Bioassay records as filed in PubChem BioAssay.
